Screening results from PubChem BioAssay.
This is a sample that favours compounds with a hit; in the whole collection about 5.7% have one here.
GLP-1R inv ag: GLP-1 receptor (human) inverse agonism. 410,000 tested, 1.6% active. P43220. Potency, µM (series often up to 38.3 µM), hits mostly inhibitors. HEK293 GLP-1R CRE-luciferase, luminescence, 24 h; GLP-1R form is constitutively active; further: nearly all actives have a fitted effect of over 55% in size
Target sequence (P43220 whole entry, looked up): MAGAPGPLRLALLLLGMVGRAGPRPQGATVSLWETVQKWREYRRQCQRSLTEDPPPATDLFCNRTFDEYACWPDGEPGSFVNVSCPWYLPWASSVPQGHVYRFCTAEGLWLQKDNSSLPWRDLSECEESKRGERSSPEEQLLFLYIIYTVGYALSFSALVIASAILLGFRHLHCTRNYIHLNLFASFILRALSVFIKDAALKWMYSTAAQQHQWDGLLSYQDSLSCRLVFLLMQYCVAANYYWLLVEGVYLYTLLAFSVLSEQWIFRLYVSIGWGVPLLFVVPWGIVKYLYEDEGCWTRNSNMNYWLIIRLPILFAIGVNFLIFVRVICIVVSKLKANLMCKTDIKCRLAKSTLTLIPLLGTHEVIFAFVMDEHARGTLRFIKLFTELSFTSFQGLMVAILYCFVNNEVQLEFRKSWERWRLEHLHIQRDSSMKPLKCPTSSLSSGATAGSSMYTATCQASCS
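HEK293 cells stably co-expressing constitutively active GLP-1R and a cAMP-responsive luciferase reporter were seeded in DMEM with 10% Nu serum, given compounds after 12 h, and incubated 24 h at 37 deg C. Luminescence was then read.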
HEK293 tox: cytotoxicity in counter-screen for GLP-1R inverse agonists. AID 624418. 410,000 tested, 0.13% active. Potency, µM (doses to about 38.3 µM), actives largely listed as inhibitors. HEK293 cAMP-luciferase reporter cells, luminescence, 24 h;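 further: loss of luciferase light is scored as toxicity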
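Here, cytotoxicity is scored as loss of luminescence. The MLSMR collection was tested on cells seeded in medium containing 10% Nu serum, with a 24 hr compound exposure preceded by 12 hours of culture.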
GLP1R ag: agonists of human GLP-1 receptor | P43220 | HEK293 GLP-1R CRE-luciferase, luminescence, 4-6 h; cells express a hypersensitive GLP-1R form | Potency, µM (titrated, usually from 45.6 µM), most hits filed as activators | 380,000 tested, 0.007% active | AID 624172
DRD3 agonist: D3 dopamine receptor (human) agonism; P35462; D3R DiscoveRx beta-arrestin cells, luminescence, 90 min; max activation, %; 410,000 tested, 0.58% active; in the data active means max activation above about 30%
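Agonist-mode cell screen: cells plated at 1500/well and incubated overnight at 37 °C, then exposed to library compounds for 90 min at 37 °C. Detection reagent was added for 30–60 min at room temperature, and luminescence was read.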
ClpP mod: qHTS Assay for Activators of ClpP | ATP-dependent Clp protease proteolytic subunit (Bacillus subtilis (strain 168)), P80244 | purified B. subtilis ClpP, FRET peptide cleavage, 20 min | Potency, µM (highest dose often 57.5 µM) | 340,000 tested, 1.9% active | AID 651965, 2013; active means well fitted falling curve with a large enough effect; inconclusive means small, poorly fitted or top-dose-only effect; inactive means no such curve, though single readings can be large or run the other way; further: the source files actives as falling curves though it sought activators and does not explain the sign; nearly all actives have a fitted effect of over 65% in size
Target sequence (P80244 whole entry, looked up): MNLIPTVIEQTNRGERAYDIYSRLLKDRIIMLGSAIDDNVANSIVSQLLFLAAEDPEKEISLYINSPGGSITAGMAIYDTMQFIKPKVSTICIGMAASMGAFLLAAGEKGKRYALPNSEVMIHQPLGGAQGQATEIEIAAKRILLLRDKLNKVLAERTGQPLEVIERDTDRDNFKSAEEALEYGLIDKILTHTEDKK
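Purified B. subtilis ClpP, 10 microg/mL final in Tris/HCl pH8 with KCl, BSA, glycerol and Tween-20, cleaved an Abz/nitrotyrosine-quenched decapeptide. Fluorescence (ex 320, em 430) was read at 0 and 20 min at room temperature. Delta was normalized to 5.8 microM ADEP and DMSO/no-enzyme controls.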
D3 antag: D3 dopamine receptor (human) antagonism; D3R cells, DiscoveRx beta-arrestin luminescence, antagonist mode; active compounds read low; max response, negative = inhibition, %; AID 652054; P35462; 360,000 tested, 2.5% active; in the data active means max response below about -50%; inconclusive means no clear call, values can overlap the other calls
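Cells plated overnight at 1500 cells/well, then exposed to library compounds with dopamine controls for 90 minutes at 37 degrees C. DiscoveRx reagent added for 30–60 minutes at room temperature; luminescence read, quantitative HTS format.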
Large screens that a line does not name were inactive. Unless noted, the call rests on the fitted dose curve; in most records, active means well fitted curve in the direction sought with a large enough effect; inconclusive means small, poorly fitted or top-dose-only effect, or another doubt; inactive means no such curve, though single readings can be large; an effect the other way counts as inactive or inconclusive.

CCCOc1ccc(Oc2nc(NCC(C)C)nc(N3CCOCC3)n2)nn1	none (no result: GLP1R ag, D3 antag)
CCOC(=O)N1CCC(Nc2c(Nc3ccc(F)cc3)c(=O)c2=O)CC1	D3 antag -89.5
CC(Sc1nnc(CN2CCCC2)n1Cc1ccccc1)C(=O)Nc1ccccc1 (centres undefined)	GLP-1R inv ag 7.94µM
COC1=CC(=O)OC(c2ccc(C#N)cc2)C1 (centres undefined)	none (no result: GLP1R ag)
Cc1cc(-c2ccc(S(=O)(=O)Nc3cccc(C)c3C)s2)on1	GLP-1R inv ag inconclusive, HEK293 tox inconclusive (no result: GLP1R ag, D3 antag)
CC(=O)c1cccc(NC(=O)Nc2nnc(N3CCCC3)s2)c1	none (no result: GLP1R ag, D3 antag)
Cc1cccc(NC(=O)CCC(=O)N/N=C/c2cc([N+](=O)[O-])ccc2O)c1	GLP-1R inv ag inconclusive, D3 antag inconclusive
O=C(CNC(=O)c1ccccc1Br)N/N=C\c1cc([N+](=O)[O-])cc(Br)c1O	D3 antag -75.7 (no result: ClpP mod)
Cc1ccc(S(=O)(=O)N(CC(O)CN2CCOCC2)c2cc(Cl)ccc2Cl)cc1 (centres undefined)	GLP-1R inv ag inconclusive, D3 antag -54
O=C1NCC(c2ccccc2)C1C(=O)N/N=C/c1ccc(Cl)s1 (centres undefined)	none (no result: ClpP mod)
Cc1ccc(OCC(O)CNC2CCCC2)c(C)c1 (centres undefined)	GLP-1R inv ag inconclusive
CCCN(Cc1ccccc1)C(=S)Nc1ccc(SC(F)F)cc1	GLP-1R inv ag 10µM, HEK293 tox inconclusive (no result: ClpP mod)
Cc1cc(C(=O)NCCCC(=O)O)c(C)o1	none
CC(C)NC(=O)C1(C)CCN1C/C=C/c1ccccc1 (centres undefined)	none
CCOC(=O)c1c(-c2ccccc2)oc2ccc(OC)cc12	GLP-1R inv ag inconclusive, ClpP mod 10µM
CC(C)[C@H](NS(=O)(=O)c1ccccc1)C(=O)OCC(=O)NC(=O)c1cccn1C	none
CCOc1ccc(NC(=O)CCCc2nc(-c3cccc(OC)c3)no2)cc1	none (no result: GLP1R ag, D3 antag)
Nc1ccccc1C(=O)NCc1ccccc1	ClpP mod 28µM
COc1ccc2cc3cc(C(=O)NCCCN4CCc5ccccc5C4)sc3nc2c1	D3 antag -65.1
CCCc1n[nH]c(=S)n1Cc1ccco1	none
COc1cc(NC(=O)Nc2cccc(Cl)c2)c(OC)cc1NC(=O)CN1CCCCC1	GLP-1R inv ag 3.16µM, HEK293 tox inconclusive
Cn1cc(CN(C(=O)Nc2ccccc2)C2CCCCC2)c2ccccc21	GLP-1R inv ag 10µM, HEK293 tox inconclusive (no result: D3 antag)
Cc1ccnc(SCc2cc(=O)c(OC(=O)c3ccc(S(=O)(=O)N(C)C)cc3)co2)n1	none
Cc1onc(-c2ccccc2)c1C(=O)OCC(=O)c1ccc(F)cc1	GLP-1R inv ag inconclusive
Cc1cc(C)c2oc(-c3cc(NC(=O)Cc4ccccc4)ccc3Cl)nc2c1	none (no result: GLP1R ag, D3 antag)
Cc1cnc(-c2nnc(N(C)C(=O)C3CCCO3)s2)cn1 (centres undefined)	ClpP mod 28µM
COc1ccc(-c2nc(C#N)c(NCc3ccccc3Cl)o2)cc1OC	ClpP mod inconclusive
CC(=O)Nc1c(C)nn(-c2ccccc2)c1N1CCC(C(=O)NCc2cccc(Cl)c2)CC1	none (no result: GLP1R ag, D3 antag)
Cc1ccc(Nc2nc(-c3cccnc3)nc3ccccc23)cc1	GLP-1R inv ag inconclusive (no result: ClpP mod)
Cc1csc(NC(=O)CSc2nnc(-c3ccc(S(=O)(=O)N4CCCC4)cc3)o2)n1	ClpP mod 28.2µM
CC(C)N(C(=O)[C@H]1C[C@H](CC(=O)NCC23CC4CC(CC(C4)C2)C3)C(=O)N2CCc3c([nH]c4ccc(Cl)cc34)[C@]12C)C(C)C	DRD3 agonist 37
COc1ccc(-c2nc(C)c(CCNC(=O)c3cc(OC)c(OC)c(OC)c3)s2)cc1OC	none (no result: D3 antag)
O=C(COC(=O)c1ccc(S(=O)(=O)N2CCCC2)cc1)NCc1ccc(Cl)cc1	ClpP mod inconclusive
Cc1nn(-c2ccccc2)c2nc(=O)n(-c3ccccc3)cc12	D3 antag -65.0
O=c1c(O)c(-c2ccc3c(c2)OCO3)oc2ccccc12	GLP-1R inv ag inconclusive
Cc1onc(-c2c(F)cccc2Cl)c1C(=O)OCC(=O)Nc1cccc(S(=O)(=O)N(C)C)c1	GLP-1R inv ag inconclusive, D3 antag -97.3
Cc1ccc(-c2nnc(CSc3nnc(COc4ccccc4)n3-c3ccccc3)o2)cc1	GLP-1R inv ag 10µM
Cc1cccc(N2CCN(c3ncnc4c3nc3n4CCCCC3)CC2C)c1 (centres undefined)	GLP-1R inv ag inconclusive (no result: GLP1R ag, D3 antag)
Cc1ccccc1NC(=O)Nc1nnc([C@@H]2C[C@H](O)[C@@H](CO)O2)s1	DRD3 agonist 53.9
CCc1ccc(NC(=O)Cn2c(=O)n(-c3ccc(Cl)c(Cl)c3)c(=O)c3c(C)c(C)sc32)cc1	none (no result: GLP1R ag, D3 antag)
O=C(NC1CCN(Cc2ccccc2)C1)c1cc(COc2ccc(F)cc2F)on1 (centres undefined)	GLP-1R inv ag inconclusive
CCOC(=O)c1c(N)n(CCOC(=O)c2cccs2)c2nc3ccccc3nc12	ClpP mod 7.94µM
CCOC(=O)c1c(C)[nH]c(C)c1C(=O)CSc1nc2ccccc2c(=O)n1-c1ccccc1C	GLP-1R inv ag inconclusive, ClpP mod 28.2µM
COC(=O)Nc1ccc(=O)n(Cc2c(Cl)cccc2Cl)c1	ClpP mod 28.2µM
CCOC(=O)c1c(C)[nH]c(C)c1S(=O)(=O)N(C)CC(=O)N1CCN(c2ccccc2OC)CC1	none (no result: GLP1R ag, D3 antag)
O=C(Nc1ccccc1Cl)C1CCN(Cc2cnn(-c3ccccc3)c2-n2cccc2)CC1	GLP-1R inv ag inconclusive, D3 antag -80
CCOc1ccc2oc(-c3ccccc3)c(C(=O)N3CCN(C)CC3)c2c1	HEK293 tox inconclusive, ClpP mod 11µM
Cc1ccc2c(CN(C)Cc3ccc(Cl)cc3Cl)cc(=O)oc2c1	GLP-1R inv ag 11.2µM (no result: ClpP mod)
O=C(CCNC(=O)c1ccc(Cl)cc1)Nc1cccc(S(=O)(=O)N2CCCCCC2)c1	GLP-1R inv ag 13µM (no result: ClpP mod)
Cn1nc(C(F)(F)F)c(-c2ccc(Br)cc2)c1NC(=O)c1ccco1	GLP-1R inv ag 7.1µM
COc1ccc(-c2csc3ncnc(Nc4cccc(F)c4)c23)cc1	none (no result: GLP1R ag, D3 antag)
COc1ccc(-c2nn3c(-c4ccc(F)cc4)nnc3s2)cc1	GLP1R ag inconclusive
Cc1cccc(NC(=O)c2cnc3sccn3c2=O)c1	ClpP mod inconclusive
Cc1ccc(OCCn2cc(C(=O)c3ccco3)c3ccccc32)cc1C	GLP-1R inv ag 10µM, ClpP mod inconclusive (no result: GLP1R ag, D3 antag)
CC(C)Oc1ccc(S(=O)(=O)N2CCOCC2)cc1NC(=O)Cc1ccsc1	none
Cc1ccccc1NC(=S)NNc1ncc(C(F)(F)F)cc1Cl	D3 antag -93.1
